High-throughput results deposited in PubChem BioAssay by several laboratories.
A selection: hits, their analogues and other compounds. The true share with any hit is near 4.7%.
rCAG binder – r(CAG) repeat RNA binding. inhibition, % at 3 µM. AID 651821. 1.3% of 370,000 active. TO-PRO-1 dye displacement fluorescence;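 active = inhibition above the plate cutoff, the mean of all test compounds on that plate plus 3 SD, cut at about 35% in these data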;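 also: 0% = DMSO alone and 100% = 100 µM mitoxantrone as full dye displacement; higher means more dye released from RNA so lower well fluorescence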
ADAM10 inh – inhibits human ADAM10. O14672. recombinant ADAM10, EDANS/DABCYL FRET peptide cleavage, 3 h. inhibition, % at 7 µM. 0.62% of 370,000 active. AID 720582;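 active = inhibition above a per-campaign cutoff equal to the mean of compounds falling between control-based bounds plus 3 SD, cut at about 20% in these data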;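 also: 0% = DMSO wells while the 100% control is not disclosed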
ADAM17 inh – inhibits human ADAM17; inhibition, % at 6.95 µM; recombinant ADAM17, EDANS/DABCYL FRET peptide cleavage; 0.83% of 370,000 active;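 active = inhibition above the mean of compounds lying between control limits plus 3 SD, set per campaign, cut at about 8.5% in these data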;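 also: 0% = DMSO-only wells as the low control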
Pemphigus Ab inh – blocks pemphigus antibody binding to human desmoglein-3; P32926; 0.48% of 310,000 active; DSG3-coupled beads, scFv-anti-DSG3-GFP binding, flow cytometry; stronger effect = lower value; binding (percent of control), % at 10 µM; AID 588358;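 active = binding more than 3 SD below its plate's average and above zero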;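 also: hits lower antibody fragment binding to DSG3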
KLK7 zymogen act – activators of human kallikrein-7 zymogen. P49862. purified proKLK7, EDANS-DABCYL substrate fluorescence; 100% is mature enzyme control, 0% vehicle. activation, % at 7 µM. 0.9% of 370,000 active. AID 652039;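 active = activation above the mean of all tested compounds plus 3 SD, computed per campaign excluding outliers beyond control limits, cut at about 13% in these data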
MPTP block – permeability transition pore inhibition; isolated mouse mitochondria, Ca2+ swelling absorbance, 30 min; inhibition, % at 10 µM; 1.4% of 360,000 active;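 active = inhibition of 50% or more, scaled per plate between neutral and stimulator controls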;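 also: 0% = DMSO wells given calcium and 100% = 1 mM EGTA wells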
KLK7 act conf – confirmation of human kallikrein-7 zymogen activators; shares compounds with KLK7 zymogen act; purified proKLK7, EDANS-DABCYL substrate fluorescence; scaled: vehicle 0, mature enzyme 100; activation, % at 7 µM; 68% of 3,200 active; AID 686949;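 active = activation, as change over the incubation, above the mean of all tested compounds plus 3 SD, cut at about 13% in these data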
EDANS-DABCYL int – optically interferes with EDANS-DABCYL signal, flagging KLK7 hits; shares compounds with KLK7 zymogen act; EDANS-DABCYL substrate fluorescence interference, no enzyme, 4 h; solvent 0%, active enzyme control 100%; activation, % at 7 µM; 80% of 3,200 active;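 active = activation above the all-compound mean plus 3 SD, ignoring values outside control-based bounds, cut at about 4.8% in these data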;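 also: value is the 4 h activation minus the activation read at time zero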
EDANS interf – counter-screen for kallikrein-7 activators: EDANS-DABCYL interference, dose response; AID 720493; EDANS-DABCYL peptide fluorescence interference, no enzyme; shares compounds with KLK7 zymogen act; 20% of 250 active; EC50, µM;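 active = compounds that raise the fluorescence signal in this interference counterscreen, with EC50 at or below 10 µM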;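 also: intact quenched peptide substrate alone read at 355 nm excitation and 520 nm emission; signal is fluorescence gain from T0 to T4 after four hours at room temperature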
An asterisk follows results filed as active; i = inactive; ? = inconclusive; / = no result shown.

SMILES | rCAG binder | ADAM10 inh | ADAM17 inh | Pemphigus Ab inh | KLK7 zymogen act | MPTP block | KLK7 act conf | EDANS-DABCYL int | others
Cc1cc(C(F)(F)F)nn1CC(=O)NNC(=S)Nc1ccc(Cl)cc1 | 17 | 19 | 6 | 105 | 0 | 1 | / | /
CCOCCOC(=O)C1=C(C)NC2=C(C(=O)CC(c3cccs3)C2)C1c1ccsc1 (stereo not given) | 0 | -143 | -45 | 100 | 90* | 3 | -4 | -1
CCOC(=O)C(Cc1c[nH]c2cc([N+](=O)[O-])ccc12)(NC(C)=O)C(=O)OCC | -1 | 18 | 7 | 113 | 0 | -2 | / | /
CCOC(=O)N[C@@H](Cc1cccnc1)C(=O)N1CCC[C@H]1C(=O)NC1CCCC1 | -1 | -12 | -8 | / | 0 | / | / | /
COc1ccc(-c2cc3nc(CCl)[nH]c(=O)c3s2)cc1 | 9 | i | i | 94 | 19* | 0 | 3 | 4
COC(=O)c1cc2c(ccc3ccccc32)oc1=O | 2 | i | i | 99 | 65* | 3 | 67* | 74*
COc1ccc(S(=O)(=O)N2CCN(C(=O)CNC(=O)c3ccc4c(c3)OCO4)CC2)cc1 | -1 | -3 | -2 | 101 | 1 | -1 | / | /
COc1ccc(CNC(=O)C2CCN(C(=O)Cc3ccccc3)CC2)cc1 | 1 | 6 | 3 | ? | 0 | -1 | / | /
Cc1noc(NS(=O)(=O)c2ccc(NC(=O)COc3ccc(C#N)cc3)cc2)c1C | 13 | -4 | -2 | / | 0 | 0 | / | /
COC(=O)CS(=O)(=O)c1cccc2cccnc12 | -1 | -9 | -2 | 91 | 16* | 0 | 13* | 13*
Nc1c2c(nc3ccccc13)CSCC2 | -4 | -19 | -11 | 109 | -2 | 2 | / | /
Cc1cc(C)c2cc3c(ccn3C3OC[C@H](O)[C@H](O)[C@H]3O)cc2n1 (stereo not given in full) | 2 | -43 | -11 | 106 | 23* | -1 | 48* | 47*
CC(=O)Nc1c(OC(C)=O)ccc2c(C)cc(=O)oc12 | 0 | i | i | 126 | 175* | -9 | 489* | 515*
CN1/C(=N\O)c2cccc3cccc1c23 | 3 | -230 | -82 | 95 | 21* | -5 | 40* | 51*
CNC(=S)NNC(=O)c1cccn(Cc2cccc(C(F)(F)F)c2)c1=O | 0 | -115 | -54 | 102 | 28* | 0 | 89* | 84*
CN1CC=C2C(C#N)=C(N)C(C#N)(C#N)C(Cc3ccccc3)C2C1 (stereo not given) | -20 | i | -176 | / | 24* | 0 | 12 | 9.3*
Nc1nc2c(C(=O)N3CCCC3)nnn2c2ccccc12 | 2 | i | -285 | / | 19* | / | 22* | 20*
CN(C)c1ccc(-c2cccc3nccn23)cc1 | 4 | i | i | / | 40* | 1 | 70* | 60* | EDANS interf=>70
O=C(CCCOc1ccc(Cl)cc1Cl)Nc1ccccc1C(=O)O | 20 | -3 | -6 | 100 | 0 | 8 | / | /
COc1ccc(-c2ccc3nnc(SCC(=O)N4CCCC4)n3n2)cc1 | -3 | -368 | -120 | 95 | 15* | -3 | 17* | 13* | EDANS interf=>70
O=c1cc(CN2CCOCC2)c2cc(Cl)c(O)cc2o1 | 3 | i | i | 98 | 54* | -1 | 63* | 77*
CN(C)CCCNC(=O)c1cccc(-c2cnc3cccnn23)c1 | 3 | i | -399 | / | 54* | 1 | 60* | 62*
CC(C)NC(=O)C1(C)CCN1C(=O)C1(c2ccccc2)CCCC1 (stereo not given) | 0 | -12 | -2 | / | 0 | -3 | / | /
CN1CCN(CCCNC(=O)c2ccc3c(c2)N(Cc2ccccc2)CCS3)CC1 | 1 | i | -346 | 107 | 15* | 1 | -35 | -38
O=C(CNc1cccc2ccccc12)N/N=C/C=C/c1ccco1 | 11 | -111 | -39 | 98 | 9 | 3 | / | /
SMILES | rCAG binder | ADAM10 inh | ADAM17 inh | Pemphigus Ab inh | KLK7 zymogen act | MPTP block | KLK7 act conf | EDANS-DABCYL int | others
CCN1C(=O)N(C(C)=O)[C@H]2C[C@H](C(=O)N3CCCC3)[C@H](C)[C@H](c3ccccc3)C[C@H]21 | 0 | -14 | -3 | / | 0 | / | / | /
Cc1ccc(S(=O)(=O)N2C[C@@H](C)[C@]3(C2)[C@H](O)[C@H](OC(=O)Nc2c(C)noc2C)C[C@H]2C(=O)N(c4ccccc4)C(=O)[C@H]23)cc1 | 8 | 4 | -2 | / | 0 | 0 | / | /
CC(c1ccccc1)N1C(=O)c2ccc(C(=O)NCc3cccnc3)cc2C1=O (stereo not given) | -7 | -1 | 4 | 108 | 0 | 0 | / | /
Cc1ccc(OCCC(=O)Nc2cc(S(=O)(=O)N3CCOCC3)ccc2N2CCCC2)cc1 | 4 | -5 | -2 | 100 | 1 | -1 | / | /
O=C(COC(=O)Cc1ccc(Cl)cc1Cl)Nc1ccc(OC(F)F)cc1 | -6 | 2 | 2 | 96 | 1 | 1 | / | /
CCC(=O)c1cc2c(C)cc(=O)oc2c(C)c1OC(C)=O | -1 | -13 | -7 | 100 | 453* | -1 | 804* | 772*
CCS(=O)(=O)C1=NN2C(=N)/C(=C\c3ccc(OS(=O)(=O)c4ccccc4)cc3)C(=O)N=C2S1 | / | / | / | 102 | / | 2 | / | /
O=S(=O)(c1cccc(-c2n[nH]c(=S)n2-c2ccc(OC(F)(F)F)cc2)c1)N1CCOCC1 | 15 | 8 | -2 | 108 | 0 | 2 | / | /
O=C1NC(c2ccccc2Cl)Nc2ccccc21 (stereo not given) | -1 | i | -356 | / | 19* | 0 | 47* | 50*
O=C(O)C=C(Br)Br | 2 | -23 | -2 | 101 | -1 | 0 | / | /
Cc1cc(C)c2cc(C#N)c(NCCCNC(=O)CCC(=O)O)nc2c1 | 4 | -489 | -122 | 108 | 15* | 2 | 20* | 22*
